Most compounds without a hit are left out; they make up all but 21% or so of the library.
HCV inh: HCV inhibition; 340,000 compounds, 3.4% hits; Huh7.5.1 HCVcc-Cre infection, luciferase reporter, 44 h; Potency, µM (doses to about 41.8 µM), inactives show at the top dose activity change, negative = inhibition, usual class: inhibitors; note: potency is the fitted concentration of half-maximal effect; % is set by controls: 0 for no effect and ±100 for the full control effect
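Infectious HCV cell culture screen: compound-treated cells (1,000/well, pre-plated 4 h) are infected with HCVcc-Cre at roughly 0.5 moi and grown 44 h. Infection is quantified by luciferase signal after 15 min substrate incubation at room temperature.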
Pf growth 96h: inhibits malaria parasite growth, 96 h; 320,000 compounds, 6.9% hits; P. falciparum luciferase reporter growth, 96 h; Potency, µM (highest dose often 28.7 µM), inactives show at the highest dose activity change, negative = inhibition, usual class: inhibitors; note: potency is the fitted concentration of half-maximal effect; % is set by controls: 0 for no effect and ±100 for the full control effect
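Delayed-death screen, second-generation endpoint: infected erythrocytes, 2% hematocrit, 0.05% parasitemia final; 96 hours at 37 C, 5% CO2; luciferase detection reagent; luminescence decrease equals reduced growth.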
Cycloheximide cs: affects cycloheximide protein synthesis inhibition readout, counter-screen; max response, %; cell reporter, cycloheximide protein synthesis inhibition counterscreen; 300,000 compounds, 12% hits; in the data active = max response mostly above about 13%, no sharp cut-off; inactive = mostly below about 14%; note: read at 38.3 µM for the half of the compounds with a filed dose; 0% is about no effect
AMA1-RON2 inh: inhibitors of Plasmodium falciparum AMA1-RON2 interaction; AlphaScreen AMA1-biotinylated RON2 peptide binding; Potency, µM (titrated, usually from 58.2 µM), inactives show top-dose activity change, negative = inhibition, actives largely listed as inhibitors; 360,000 compounds, 0.2% hits; AID 720542;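 note: potency is the fitted concentration of half-maximal effect; 0% = vehicle wells and -100% = peptide control; nearly all actives have a fitted effect of over 45% in size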
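AMA1 (3D7) with his tag at 25 nM final met compounds first, then biotinylated RON2 peptide at 25 nM; detection used donor plus acceptor beads, 10 µg/mL apiece, read by AlphaScreen after 30 min at room temperature.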
Pf growth 48h: P. falciparum growth inhibition at 48 hours (one generation). 310,000 compounds, 5.9% hits. Potency, µM (doses to about 28.7 µM), for inactives: at the highest dose activity change, negative = inhibition, hits mostly inhibitors. P. falciparum luciferase growth in erythrocytes, 48 h. AID 504832; note: potency is the fitted concentration of half-maximal effect; % is set by controls: 0 for no effect and ±100 for the full control effect
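In quantitative HTS format, infected erythrocytes bearing luciferase-reporter parasites were treated for a single generation at 37 C. Luminescence after adding detection reagent served as the growth measure.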
Shiga toxin inh: Shiga toxin inhibition; Vero cells, Shiga toxin protein synthesis inhibition reporter; inhibition, % at 38.7 µM; 290,000 compounds, 9.2% hits; AID 2315; in the data active = inhibition mostly above about 28%, no sharp cut-off; inactive = mostly below about 43%; note: 0% is about no effect
* hit, by the source's call; ? = inconclusive; nt = no result given; + = active, no number; [ ] = another dose, or the depositor's remark. Unless noted, calls come from the whole dose curve; as a rule, active = well fitted curve in the direction sought with a large enough effect; inconclusive = small, poorly fitted or top-dose-only effect, or another doubt; inactive = no such curve, though single readings can be large; an effect the other way counts as inactive or inconclusive.

SMILES | HCV inh | Pf growth 96h | Cycloheximide cs | AMA1-RON2 inh | Pf growth 48h | Shiga toxin inh
Cc1ccc(O)c(NC(=S)NC(=O)c2ccccc2Cl)c1 | 4.3% | 3.9% | 17.5* | 0.7% | 25.1% | 45.7
O=c1[nH]cnc2scc(-c3ccc(Br)cc3)c12 | -8.7% | ? | 10.5 | 2.4% | 29.4% | 25.3
C=CCSc1nnc2c(n1)OC=Nc1ccccc1-2 | 14.8% | 4.5% | 12.5 | 0.0% | 0.0% | 21.8
CCCCNc1c([N+](=O)[O-])cc(C(=O)O)cc1[N+](=O)[O-] | 46.3% | -2.9% | -6.4 | -11.0% | 7.9% | 17.0
OC[C@@H]1CN(Cc2ccc(-c3ccccc3)cc2)C[C@H](n2cnc3c(NCc4ccco4)ncnc32)O1 | nt | nt | nt | -18.7% | nt | nt
CN(C(=O)c1ccco1)c1nnc(-c2ccc(F)cc2)s1 | -21.8% | 2.3% | 50.9* | -9.0% | 130.1% | 84.7*
C=CC(c1ccccc1)C(C(=O)c1ccccc1)N(C)C (stereo unspecified) | 13.0% | ? | -4.7 | -6.4% | 3.9% | 4.6
Cn1c(=NC(=O)c2ccco2)sc2ccccc21 | ? | 115.9% | 31.8* | -4.0% | 63.5% | 53.5*
Cc1cccc(C(C)C)c1-n1nnnc1-c1ccccc1 | 19.1% | -7.4%[5.75 µM] | -2.6 | 12.3% | 10.4µM* | 35.7
CCCS(=O)(=O)c1nc(S(=O)(=O)c2ccc(C)cc2)c(N2CCC3(CC2)OCCO3)s1 | 2.4% | ? | -3.2 | -18.5% | -16.4% | 5.6
CCc1noc(C)c1C(=O)N1CCC(CCC(=O)Nc2cccc(OC)c2)CC1 | ? | 16.3% | -1.4 | -6.1% | ? | -5.0
O=C(CSC1=NNC(c2ccccn2)S1)Nc1cccc(Cl)c1 (stereo unspecified) | 1.6% | ? | 40.2* | ? | ? | 61.8*
CC(=O)c1cccc(NC(=S)NNC(=O)c2ccco2)c1 | 18.3% | ? | 20.9* | 90.2% | 17.1% | 32.6
COc1ccccc1NC(=O)c1ccc(Br)c(S(=O)(=O)N2CCCC2)c1 | ? | 3.9% | 6.0 | 27.0% | ? | -9.4
Cc1ccc(C(=O)Nc2ncc(C)s2)o1 | -8.4% | 218.4% | 35.2* | 15.0% | nt | 49.8
COc1ccc(NC(=O)CCC(=O)c2cccs2)cc1Cl | -0.5% | 43.6% | 9.5* | 15.3% | 52.1% | 11.3
COc1c(C)cc(C(O)c2ncc(-c3ccc(C(F)(F)F)cc3)[nH]2)cc1C (stereo unspecified) | nt | nt | nt | 4.9% | nt | nt
Cc1cc(=O)n2nc(N3CCCC(C(=O)NCCCN4C(C)CCCC4C)C3)sc2n1 (stereo unspecified) | nt | nt | nt | -14.5% | nt | nt
COC(=O)N/N=C/c1cc(C)n(-c2ccccc2)c1C | -1.3% | -5.1% | 23.9* | 17.7% | 14.9% | +
COc1ccc(/C=C/C(=O)NC(=S)Nc2ccc(Br)cn2)cc1 | 1.1% | 0.0% | 11.0* | 24.5% | 9.3%[0.00184 µM] | 34.3
Cc1cc(C)n(-c2ccc(C(=O)N3CCN(S(=O)(=O)c4ccc(Br)cc4Cl)CC3)cc2)n1 | nt | nt | nt | -14.8% | nt | nt
C(=C/c1nccc2c1[nH]c1ccccc12)/c1ccc2c(c1)OCO2 | 5.5% | -3.6% | 36.9 | 19.6% | 2.94µM* | 39.6*
Cc1cc(NC(=O)CSc2nnc(-c3ccco3)o2)no1 | 19.6% | -0.9% | -0.5 | 28.2µM* | -15.7% | -8.2
CC(=O)Nc1ccc2cnn(C(C)=O)c2c1 | nt | nt | nt | 0.0% | nt | nt
O=C(NN=Cc1ccccc1Cl)c1ccc([N+](=O)[O-])cc1 | -5.8% | nt | nt | 0.1% | nt | nt
O=C(CNc1cccc2ccccc12)N/N=C/c1ccc([N+](=O)[O-])o1 | 10µM* | 1.17µM* | 10.4* | -9.0% | 3.29µM* | 14.4
Cn1c(N)c(C(=O)COC(=O)C2(c3ccc(F)cc3)CCCC2)c(=O)n(C)c1=O | ? | 2.33µM* | -1.4 | 17.3% | 4.15µM* | -10.8
N#Cc1ccccc1CSc1ccccn1 | 3.0% | 14.2% | -4.2 | 7.8% | -17.2% | 23.4
CC(=O)Oc1ccc(C(=O)[C@H]2[C@H]3C(=O)N(c4ccccc4)C(=O)[C@H]3[C@@H]3C=CC=NN32)cc1 | 12.2% | 12.0% | 11.0 | -7.0% | 2.6% | -9.9
